Source: PubChem BioAssay (National Center for Advancing Translational Sciences (NCATS))
A selection: hits, their analogues and other compounds. The true share with any hit is near 2.8%.
PI5P4Ka inh – PI5P4K alpha (human) kinase inhibition; P48426; PI5P4Kalpha enzyme, ADP-Glo luminescence, 60 min; stronger effect = lower value; max response, %; 1.2% of 330,000 active; AID 652105; active = max response of -50% or lower; inconclusive = between -30% and -50%; inactive = -30% or higher; also: value at the top dose of about 77 µM; % is scaled to controls: 0 for no effect and ±100 for the full control effect
Target sequence (P48426 whole entry, looked up): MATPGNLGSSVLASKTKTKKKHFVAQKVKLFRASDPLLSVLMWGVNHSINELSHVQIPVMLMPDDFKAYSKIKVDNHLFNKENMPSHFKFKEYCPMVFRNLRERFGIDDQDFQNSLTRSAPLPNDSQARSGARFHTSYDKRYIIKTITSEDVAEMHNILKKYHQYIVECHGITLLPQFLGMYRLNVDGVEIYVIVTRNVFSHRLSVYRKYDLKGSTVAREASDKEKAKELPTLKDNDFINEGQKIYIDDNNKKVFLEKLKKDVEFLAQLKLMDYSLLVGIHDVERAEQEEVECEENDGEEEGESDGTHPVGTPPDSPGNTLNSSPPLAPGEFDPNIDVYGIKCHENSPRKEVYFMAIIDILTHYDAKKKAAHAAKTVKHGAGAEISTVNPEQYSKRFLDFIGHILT
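Controls without substrate or without enzyme flank wells where PI5P4Kalpha converts substrate using 5 microM ATP (final). Incubation lasts 60 minutes at room temperature; ADP formed is read by ADP-Glo luminescence.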
Pol kappa inh-1 – DNA polymerase kappa (human) inhibition | Q9UBT6 | AID 588579 | purified Pol kappa, fluorescent DNA synthesis assay, 10 min | Potency, µM (series often up to 107 µM), for inactives: at the highest dose activity, negative = inhibition, actives largely listed as inhibitors | 0.53% of 400,000 active; also: potency is read from the fitted curve at half-maximal effect; % is scaled to controls: 0 for no effect and ±100 for the full control effect
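Kinetic fluorescence screen: compound preincubated 15 min RT with 10 nM enzyme; 50 nM substrate (final) initiates; reads at 0/10 min.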
WRN inhibitor – blocks human WRN helicase; Q14191; WRN helicase unwinding, fluorescent forked duplex, kinetic; Potency, µM (titrated, usually from 114 µM), inactives show top-dose activity change, negative = inhibition, actives largely listed as inhibitors; 0.46% of 360,000 active; AID 651768; also: potency is read from the fitted curve at half-maximal effect; % is scaled to controls: 0 for no effect and ±100 for the full control effect; nearly all actives have a fitted effect of over 55% in size
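Kinetic red-fluorescence monitoring (525/598 nm) tracks WRN helicase activity after 100 nM fluorophore-quencher forked duplex and 2 mM ATP are added to 20 nM enzyme pretreated 15 min at room temperature with compound.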
Pol eta inh-1 – inhibitors of human DNA polymerase eta; Potency, µM (top dose mostly 114 µM), without a hit: top-dose activity change, negative = inhibition, hits mostly inhibitors; Q9Y253; 1.2% of 390,000 active; recombinant Pol eta, fluorescent DNA replication assay; AID 588591; also: potency is read from the fitted curve at half-maximal effect; % is scaled to controls: 0 for no effect and ±100 for the full control effect
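Fluorescent replication assay: 50 nM final substrate added after a 15 min room-temperature compound preincubation with 10 nM enzyme. Signal taken at 0 min and again at 10 min.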
Pol iota inh – blocks human DNA polymerase iota activity; Pol iota fluorescent replication assay, 10 min; Potency, µM (highest dose often 115 µM), inactives show top-dose activity, negative = inhibition, most hits filed as inhibitors; 1% of 390,000 active; AID 588590; also: potency is read from the fitted curve at half-maximal effect
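Pol iota at 10 nM preincubated 15 min with compounds at room temperature; reaction started with fluorescent substrate, 50 nM final. Fluorescence read kinetically at 0 and 10 min; buffer-only wells as negative control.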
Pol beta inh – DNA polymerase beta (human) inhibition. Pol beta primer extension/strand displacement, fluorescence kinetic. Potency, µM (doses to about 114 µM), for inactives: at the highest dose activity change, negative = inhibition, actives largely listed as inhibitors. 1.3% of 340,000 active. AID 485314; also: potency is read from the fitted curve at half-maximal effect; % is scaled to controls: 0 for no effect and ±100 for the full control effect
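Pol beta (10 nM) was preincubated with compound for 15 min at room temperature. The reaction was then started with 50 nM substrate and read immediately and after a further 10 min at room temperature.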
PGK validate – validation of Trypanosoma brucei phosphoglycerate kinase inhibitors; shares compounds with Pol kappa inh-1; TbPGK coupled GAPDH assay, Kinase-Glo luminescence; Potency, µM (series often up to 57.5 µM), for the others: at the top dose activity change, negative = inhibition, hits mostly inhibitors; 79% of 500 active; also: potency is read from the fitted curve at half-maximal effect; % is scaled to controls: 0 for no effect and ±100 for the full control effect; nearly all actives have a fitted effect of over 65% in size
Target sequence (P07378 whole entry, looked up): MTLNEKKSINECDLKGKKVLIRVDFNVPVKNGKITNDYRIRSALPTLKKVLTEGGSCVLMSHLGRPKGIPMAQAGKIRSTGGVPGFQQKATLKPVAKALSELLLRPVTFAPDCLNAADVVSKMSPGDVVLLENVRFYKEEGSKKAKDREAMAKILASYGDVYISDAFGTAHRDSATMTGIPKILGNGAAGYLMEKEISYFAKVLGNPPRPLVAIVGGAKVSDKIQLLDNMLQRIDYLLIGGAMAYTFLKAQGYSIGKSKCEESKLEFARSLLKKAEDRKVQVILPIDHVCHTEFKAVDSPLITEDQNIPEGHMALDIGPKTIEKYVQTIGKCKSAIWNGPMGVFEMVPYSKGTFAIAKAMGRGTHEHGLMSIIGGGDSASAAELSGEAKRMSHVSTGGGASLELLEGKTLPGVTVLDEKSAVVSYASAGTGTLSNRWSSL
POLI cherry-pick – Confirm cherry-picked inhibitors of human polymerase iota; AID 720496; Potency, µM, hits mostly inhibitors; Pol iota primer extension, TAMRA/BHQ fluorescence; 77% of 1,500 active; shares compounds with Pol kappa inh-1; also: potency is read from the fitted curve at half-maximal effect
Pol kappa inh-2 – confirmation of human DNA polymerase kappa inhibitors; shares compounds with Pol eta inh-1; purified Pol-kappa, fluorescent strand-displacement substrate; Potency, µM, most hits filed as inhibitors; 76% of 920 active; AID 720501; also: potency is read from the fitted curve at half-maximal effect
Pol eta inh-2 – Pol eta (human) inhibition, cherry-pick confirmation. shares compounds with Pol eta inh-1. Pol eta primer extension, TAMRA/BHQ fluorescence, 10 min. Potency, µM, hits mostly inhibitors. 64% of 2,600 active. AID 720502; also: potency is read from the fitted curve at half-maximal effect
Starred values were filed as active, the others as inactive; u = inconclusive; x = not tested or not shown; [ ] = dose if it differs, or a comment. Unless noted, calls follow the shape of the dose curve; as a rule, active = well fitted curve in the direction sought with a large enough effect; inconclusive = small, poorly fitted or top-dose-only effect, or another doubt; inactive = no such curve, though single readings can be large; an effect the other way counts as inactive or inconclusive.

SMILES | PI5P4Ka inh | Pol kappa inh-1 | WRN inhibitor | Pol eta inh-1 | Pol iota inh | Pol beta inh | POLI cherry-pick | Pol eta inh-2 | others
Cc1c(Cc2ccccc2)c(=O)oc2cc(O)ccc12 | 0.1 | -20.9% | -8.2% | -0.7% | 10.0% | -24.8% | x | x
Cc1cc(Cl)ccc1NC(=O)Cn1nc(C)c2c(C)n(-c3ccccc3)nc2c1=O | x | u | x | x | 50.1µM* | 39.8µM* | 75.2* | u | Pol kappa inh-2=47.4*
Cc1cccc(N2CCN(C(=O)CN3C(=O)COc4ccc(S(=O)(=O)N5CCCC5)cc43)CC2C)c1 (stereo not drawn) | x | -14.6% | x | -10.6% | 13.9% | 11.8% | x | x
O=C(NN1C(=O)/C(=C/C=C/c2ccco2)SC1=S)c1ccncc1 | -78.7* | 3.16µM* | 3.16µM* | 1.41µM* | 1.26µM* | u | 6.7* | 3.38* | PGK validate=3.26µM*;Pol kappa inh-2=3.77*
COc1cc(-c2ccc(Nc3ccccc3C(=O)O)c(OC)c2)ccc1Nc1ccccc1C(=O)O | -89.2* | 31.6µM* | 31.6µM* | 10µM* | 7.94µM* | u | 67* | 30.1* | Pol kappa inh-2=18.9*
CCn1cc2nc(SCc3ccccc3F)n(Cc3ccc(C)cc3)c(=O)c2n1 | x | 28.9% | x | -0.2% | 0.1% | 0.8% | x | x
CCOc1ccc(-n2c(=O)c3c(C)c(C)sc3n(Cc3cc(=O)n4cc(Cl)ccc4n3)c2=O)cc1 | x | -8.8% | x | x | 13.2% | 30.9% | x | x
COc1ccc(NC(=O)C2=C(C)C(=O)OC23CCN(C(C)C)CC3)cc1Cl | x | -7.2% | x | -8.9% | 14.8% | 3.7% | x | x
COC(=O)C1=COC(OC2OC(CO)C(O)C(O)C2O)C2C1C=CC2(O)CO (stereo not drawn) | -25.4 | 35.5µM* | -23.4% | 17.8µM* | 39.8µM* | 20µM* | 33.6* | 26.9* | PGK validate=8.19µM*
CC(CS(=O)(=O)c1ccc2c(c1)NC(=O)CS2)C(=O)NCc1ccccc1Cl (stereo not drawn) | u | u | 39.8µM* | 17.8µM* | 44.7µM* | 100µM* | u | 33.8* | PGK validate=1.83µM*
CCOc1ccccc1N(CC)C(=O)Cn1ncc2c([nH]c3ccccc32)c1=O | x | -3.9% | x | -18.9% | 16.9% | -17.9% | x | x
COc1ccccc1C1C(C(C)=O)=C(O)C(=O)N1c1ccc(O)cc1 (stereo not drawn) | 1.8 | 6.5% | 13.1% | -5.2% | 21.5% | 2.9% | x | x
CCc1ccc(OCC(=O)Nc2ccc3oc(=O)ccc3c2)cc1 | -7.3 | -11.9% | 2.1% | -12.9% | 84.6% | 0.2% | x | x
O=C1c2ccccc2C(=O)c2c1ccc(O)c2O | -74.2* | u | u | u | -18.7% | x | u | 75.7* | PGK validate=u
Cc1cccc(NC(=O)Cn2cc(S(=O)(=O)N3CCCC3)c(S(=O)(=O)N3CCCC3)c2)c1C | x | -16.2% | x | -8.7% | 4.7% | 10.7% | x | x
Cc1ccc(C(=O)O)cc1-c1ccc(/C=C2/NC(=O)N(c3ccccc3)C2=O)o1 | u | 22.4µM* | 39.8µM* | 2.82µM* | 14.1µM* | 5.62µM* | 18.9* | 30.1* | Pol kappa inh-2=18.9*
Cc1cc(C(=O)CN2C(=O)C(=O)N(CC(C)C)C2=O)c(C)n1C1CC1 | 1.4 | -3.1% | 4.3% | 2.8% | 10.8% | x | x | x
CC1CCN2c3ccccc3CC3(C(=O)OC(C)(C)OC3=O)C2C1 (stereo not drawn) | x | 0.0% | x | x | u | x | x | x
CCOc1cc(/C=C2\C(=O)NN(c3ccccc3)C2=O)cc([N+](=O)[O-])c1O | -56.9* | 44.7µM* | u | 15.8µM* | 11.2µM* | 20µM* | u | 30.1*
COc1ccc2sc(/C=C/c3ccccc3O)[n+](C)c2c1 | -19.8 | -26.6% | u | 50.1µM* | 17.8µM* | 17.8µM* | 67* | 33.8* | Pol kappa inh-2=67*
COc1cc(C(CCN2CCCCC2)c2c(OC)cc(OC)c3c(-c4ccccc4)cc(=O)oc23)cc(OC)c1OC (stereo not drawn) | -2.4 | -8.7% | 3.3% | -18.9% | -9.5% | u | x | x
[O-][n+]1c2ccccc2[n+]([O-])c2cc(O)ccc21 | -54.2* | u | u | 17.8µM* | u | 22.4µM* | u | u | PGK validate=32.6µM*;Pol kappa inh-2=u
COc1ccc(NC(=O)CN2C(=O)N/C(=C\c3cccn3-c3ccc(C(=O)NC#N)cc3)C2=O)cc1 | x | x | x | x | x | x | 42.3* | 60.1* | Pol kappa inh-2=18.9*
COc1c(N2CCN(C(=S)NCc3ccccc3)C(C)C2)c(F)cc2c(=O)c(C(=O)O)cn(C3CC3)c12 (stereo not drawn) | -13.6 | u | u | 31.6µM* | 15.8µM* | 28.2µM* | 53.2* | x
Cc1ccccc1N/N=C/c1sc(=O)n(Cc2cccc(C(=O)O)c2)c1Cl | u | -41.7% | u | u | u | u | x | u
SMILES | PI5P4Ka inh | Pol kappa inh-1 | WRN inhibitor | Pol eta inh-1 | Pol iota inh | Pol beta inh | POLI cherry-pick | Pol eta inh-2 | others
Cc1ccc(Nc2nn3c(=O)c4cc5c(cc4nc3s2)OCO5)cc1Cl | x | -2.2% | x | -7.2% | -5.4% | 34.3% | x | x
CCCC[N+](C)(C)CCC(=O)NC(C)(C)CS(=O)(=O)[O-] | 4.9 | -27.2% | -29.2% | 12.6µM* | u | 20µM* | x | 75.7* | PGK validate=u
CCCCCn1c(C)c2c(OCC)cccc(=O)c2c1C | -6.5 | -18.2% | -3.1% | -26.0% | u | 0.7% | x | x
COc1ccc(-c2nnn3c2nc(NCCc2ccc(OC)c(OC)c2)c2ccccc23)cc1 | x | 0.8% | x | -9.3% | 59.7% | -9.1% | x | x
Nc1cccc(C(=O)OCC(=O)Nc2cccc3c2C(=O)c2ccccc2C3=O)c1 | -12.1 | -11.7% | -34.6% | u | -4.7% | 18.0% | x | x
COc1cc2cc(Oc3ccc4ccc(=O)oc4c3)c(=O)oc2cc1OC1OC(COC(=O)CC(C)(O)CC(=O)O)C(O)C(O)C1O (stereo not drawn) | u | u | -15.0%[11.6 µM] | 35.5µM* | 50.1µM* | u | 67* | 47.8*
COc1ccc2c(=O)c3c(=O)n(Cc4ccco4)c(-c4ccco4)nc3oc2c1 | x | 70.8µM* | 44.7µM* | 35.5µM* | 20µM* | u | 67* | 42.6*
O=c1c(OC2OC(CO)C(O)C(O)C2OC2OC(CO)C(O)C(O)C2O)c(-c2ccc(O)cc2)oc2cc(O)cc(O)c12 (stereo not drawn) | -21.0 | 50.1µM* | -10.0%[11.6 µM] | 11.2µM* | 28.2µM* | 22.4µM* | u | u
